Reference: PubChem BioAssay (NCI)
Compounds without any hit were thinned out: in the full panel of roughly 79,000, 15% have a hit. Calls of active or inactive are those of the source. No stated cut-off is given here; in the data, active means growth inhibition above about 70%; inactive means the rest.

Columns and labels:
[1] = NCI Yeast Anticancer Drug Screen. Data for the rad52 strain (AID 147);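 further: 0% = growth of vehicle-treated control cultures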; settings: S. cerevisiae rad52 mutant growth inhibition, active compounds read high
Method in brief: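 Yeast strain carrying a DNA damage repair alteration was exposed to test compounds. Growth inhibition was measured relative to vehicle-treated controls.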

[2] = NCI Yeast Anticancer Drug Screen. Data for the wt1 strain (AID 149);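 further: 0% = growth of vehicle-treated wt1 cultures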; settings: S. cerevisiae wt1 strain (SPY 50644) growth inhibition, active compounds read high
Method in brief: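 Yeast wt1 strain exposed to compounds; growth inhibition measured relative to vehicle-treated controls.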

[3] = NCI Yeast Anticancer Drug Screen. Data for the rad50EPP+ strain (AID 151);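 further: 0% = growth of vehicle-treated control cultures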; settings: S. cerevisiae rad50 mutant strain, active compounds read high
Method in brief: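 Yeast strain carrying rad50 alteration (rad50EPP+) exposed to compounds; growth inhibition measured relative to vehicle-treated controls.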

[4] = NCI Yeast Anticancer Drug Screen. Data for the mgt1 strain (AID 153); settings: S. cerevisiae mgt1 mutant growth inhibition, active compounds read high
Method in brief: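 Yeast mgt1 strain (DNA repair/cell-cycle alteration panel) exposed to compounds; growth inhibition measured relative to vehicle-treated controls.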

[5] = NCI Yeast Anticancer Drug Screen. Data for the rad50 strain (AID 155);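 further: 0% = growth of vehicle-only cultures of the same strain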; settings: S. cerevisiae rad50 strain growth inhibition, active compounds read high
Method in brief: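 Yeast carrying a defined DNA repair defect were exposed to test compounds, and growth was compared with vehicle-treated controls to give percent inhibition.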

[6] = NCI Yeast Anticancer Drug Screen. Data for the rad14 strain (AID 159);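 further: 0% = growth of vehicle-treated control cultures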; settings: S. cerevisiae rad14 strain growth inhibition, active compounds read high
Method in brief: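 Yeast cells carrying a defined DNA-repair defect were exposed to compounds, and growth inhibition was calculated relative to vehicle-treated control cultures.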

[7] = NCI Yeast Anticancer Drug Screen. Data for the sgs1 mgt1 strain (AID 161);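 further: 0% = growth of cultures given vehicle only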; settings: S. cerevisiae sgs1 mgt1 strain, active compounds read high
Method in brief: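 Yeast cells carrying a defined DNA-repair defect were exposed to test compounds. Growth inhibition was measured relative to vehicle-treated controls.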

[8] = NCI Yeast Anticancer Drug Screen. Data for the CLN2oe strain (AID 163);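 further: 0% = growth of vehicle-only control cultures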; settings: S. cerevisiae CLN2oe strain, active compounds read high
Method in brief: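 Yeast cells carrying a defined cell-cycle control alteration were exposed to test compounds. Growth inhibition was scored against vehicle-treated control cultures.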

[9] = NCI Yeast Anticancer Drug Screen. Data for the cln2 rad14 strain (AID 165);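 further: 0% = growth equal to vehicle treated cultures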; settings: S. cerevisiae cln2 rad14 strain, active compounds read high
Method in brief: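 Yeast carrying cln2 and rad14 alterations (cell cycle control and DNA damage repair) were exposed to compounds. Growth inhibition was measured against vehicle-treated controls.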

[10] = NCI Yeast Anticancer Drug Screen. Data for the bub3 strain (AID 167); settings: S. cerevisiae bub3 mutant strain, active compounds read high
Method in brief: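 Compounds were applied to a genetically altered yeast strain carrying a cell-cycle control defect. Growth inhibition was scored against vehicle-treated controls.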

[11] = NCI Yeast Anticancer Drug Screen. Data for the wt2 strain (AID 169);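 further: 0% = growth of vehicle-treated yeast cultures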; settings: S. cerevisiae wt2 strain growth inhibition, active compounds read high
Method in brief: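 Yeast cells were exposed to test compounds, and growth inhibition was measured relative to vehicle-treated controls.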

[12] = NCI Yeast Anticancer Drug Screen. Data for the mlh1 strain (AID 171);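 further: 0% = growth of vehicle-treated control cultures of the same strain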; settings: S. cerevisiae mlh1 strain growth inhibition, active compounds read high
Method in brief: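 Yeast carrying a defined genetic alteration in DNA damage repair or cell cycle control were exposed to test compounds. Growth inhibition was measured relative to vehicle-treated controls.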

[13] = NCI Yeast Anticancer Drug Screen. Data for the sgs1 strain (AID 173);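 further: 0% = growth of vehicle-only control cultures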; settings: S. cerevisiae sgs1 mutant, active compounds read high
Method in brief: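 Yeast mutant strains carrying defined defects in DNA damage repair or cell cycle control were exposed to test compounds. Growth inhibition was scored against vehicle-treated controls.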

[14] = NCI Yeast Anticancer Drug Screen. Data for the mlh1 rad18 strain (AID 175); settings: S. cerevisiae mlh1 rad18 strain growth inhibition, active compounds read high
Method in brief: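 Growth inhibition of the yeast strain was measured after compound exposure and expressed relative to vehicle-treated controls. The strain carries defined defects in DNA damage repair.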

[15] = NCI Yeast Anticancer Drug Screen. Data for the rad18 strain (AID 177); settings: S. cerevisiae rad18 mutant growth inhibition, active compounds read high
Method in brief: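 Yeast carrying a defined DNA damage repair alteration were exposed to compounds. Growth inhibition was expressed relative to vehicle-treated controls.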

[16] = NCI Yeast Anticancer Drug Screen. Data for the mec2-1 strain (AID 157); settings: S. cerevisiae mec2-1 strain, active compounds read high
Method in brief: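 mec2-1 yeast strain, carrying an alteration in DNA damage repair or cell cycle control, was exposed to compounds; growth inhibition was measured relative to vehicle-treated controls.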

[17] = at 5.0 µM (retest, dose inferred, filed as 0.5)
[18] = at 50.0 µM (retest, dose inferred, filed as 5.0)

Measured: growth inhibition

COC(=O)C1=C(C)NC(C)=C(C(=O)OC)C1c1cccc(/[N+]([O-])=C/c2ccccc2)c1
inactive: [1]; at 1.2 µM 1% | [1]; at 3.7 µM 2% | [1]; at 11.0 µM 9% | [1]; at 33.0 µM 23% | [2]; at 1.2 µM 2% | [2]; at 3.7 µM 4% | [2]; at 11.0 µM 8% | [2]; at 33.0 µM 18% | [2]; at 100.0 µM 50% | [3]; at 1.2 µM -1% | [3]; at 3.7 µM -3% | [3]; at 11.0 µM -4% | [3]; at 33.0 µM 1% | [3]; at 100.0 µM 15% | [4]; at 1.2 µM 1% | [4]; at 3.7 µM 4% | [4]; at 11.0 µM 13% | [4]; at 33.0 µM 33% | [5]; at 1.2 µM -3% | [5]; at 3.7 µM -9% | [5]; [17] 11% | [5]; at 11.0 µM -9% | [5]; at 33.0 µM 29% | [5]; [18] 35% | [5]; at 50.0 µM 64.8% | [6]; at 1.2 µM 2% | [6]; at 3.7 µM 4% | [6]; at 11.0 µM 16% | [6]; at 33.0 µM 34% | [7]; [17] 51% | [7]; [18] 50% | [7]; at 50.0 µM 51.1% | [8]; at 1.2 µM 4% | [8]; at 3.7 µM 6% | [8]; at 11.0 µM 13% | [8]; at 33.0 µM 33% | [9]; [17] 6% | [9]; [18] 33% | [9]; at 50.0 µM 44.8% | [10]; at 1.2 µM 1% | [10]; at 3.7 µM 4% | [10]; [17] 43% | [10]; at 11.0 µM 10% | [10]; at 33.0 µM 30% | [10]; at 50.0 µM 59.6% | [11]; at 1.2 µM 0% | [11]; at 3.7 µM 1% | [11]; at 11.0 µM 8% | [11]; at 33.0 µM 32% | [12]; at 1.2 µM 3% | [12]; at 3.7 µM 3% | [12]; at 11.0 µM 12% | [12]; at 33.0 µM 39% | [13]; at 1.2 µM 1% | [13]; at 3.7 µM 5% | [13]; at 11.0 µM 12% | [14]; [17] 4% | [14]; [18] 40% | [14]; at 50.0 µM 66% | [15]; at 1.2 µM 2% | [15]; at 3.7 µM 7% | [15]; at 11.0 µM 17% | [15]; at 33.0 µM 48%
active: [1]; at 100.0 µM 90% | [4]; at 100.0 µM 96% | [5]; at 100.0 µM 83% | [6]; at 100.0 µM 92% | [8]; at 100.0 µM 74% | [10]; [18] 79% | [10]; at 100.0 µM 91% | [11]; at 100.0 µM 95% | [12]; at 100.0 µM 96% | [13]; at 33.0 µM 71% | [13]; at 100.0 µM 96% | [15]; at 100.0 µM 93%

c1ccc2c(c1)sc1nc3ccncc3nc12
active: [1]; at 100.0 µM 92% | [3]; at 33.0 µM 85% | [3]; at 100.0 µM 89%
inactive: [1]; at 1.2 µM 5% | [1]; at 3.7 µM 16% | [1]; at 11.0 µM 38% | [1]; at 33.0 µM 61% | [2]; at 1.2 µM 0% | [2]; at 3.7 µM 13% | [2]; at 11.0 µM 21% | [2]; at 33.0 µM 20% | [2]; at 100.0 µM 29% | [3]; at 1.2 µM 23% | [3]; at 3.7 µM 52% | [3]; at 11.0 µM 55% | [4]; at 1.2 µM 2% | [4]; at 3.7 µM -2% | [4]; at 11.0 µM -1% | [4]; at 33.0 µM -1% | [4]; at 100.0 µM 2% | [16]; at 1.2 µM 5% | [16]; at 3.7 µM 1% | [16]; [17] -38% | [16]; at 11.0 µM 0% | [16]; at 33.0 µM 3% | [16]; [18] -8% | [16]; at 50.0 µM 28.1% | [16]; at 100.0 µM 9% | [6]; at 1.2 µM 21% | [6]; at 3.7 µM 10% | [6]; at 11.0 µM 11% | [6]; at 33.0 µM 19% | [6]; at 100.0 µM 29% | [7]; [17] -61% | [7]; [18] -16% | [7]; at 50.0 µM 3.7% | [8]; at 1.2 µM 2% | [8]; at 3.7 µM 5% | [8]; at 11.0 µM 4% | [8]; at 33.0 µM 4% | [8]; at 100.0 µM 7% | [9]; [17] -50% | [9]; [18] -8% | [9]; at 50.0 µM 9.05% | [10]; at 1.2 µM 10% | [10]; at 3.7 µM 3% | [10]; [17] -51% | [10]; at 11.0 µM 8% | [10]; at 33.0 µM 11% | [10]; [18] 1% | [10]; at 50.0 µM 6.1% | [10]; at 100.0 µM 20% | [11]; at 1.2 µM 13% | [11]; at 3.7 µM 12% | [11]; at 11.0 µM 17% | [11]; at 33.0 µM 17% | [11]; at 100.0 µM 29% | [12]; at 1.2 µM -5% | [12]; at 3.7 µM -1% | [12]; at 11.0 µM 1% | [12]; at 33.0 µM 8% | [12]; at 100.0 µM 12% | [13]; at 1.2 µM -5% | [13]; at 3.7 µM -8% | [13]; at 11.0 µM 3% | [13]; at 33.0 µM 9% | [13]; at 100.0 µM 13% | [14]; [17] -110% | [14]; [18] -30% | [14]; at 50.0 µM 32.7%

O=c1c2ccccc2ncn1COCc1ccccc1
inactive: [1]; at 1.2 µM -4% | [1]; at 3.7 µM 3% | [1]; at 11.0 µM -22% | [1]; at 33.0 µM -16% | [1]; at 100.0 µM 2% | [2]; at 1.2 µM -2% | [2]; at 3.7 µM -19% | [2]; at 11.0 µM -11% | [2]; at 33.0 µM -13% | [2]; at 100.0 µM 8% | [3]; at 1.2 µM -31% | [3]; at 3.7 µM -30% | [3]; at 11.0 µM -28% | [3]; at 33.0 µM -21% | [3]; at 100.0 µM 8% | [4]; at 1.2 µM -17% | [4]; at 3.7 µM -14% | [4]; at 11.0 µM -11% | [4]; at 33.0 µM 1% | [4]; at 100.0 µM 21% | [5]; at 1.2 µM -10% | [5]; at 3.7 µM 2% | [5]; [17] 14% | [5]; at 11.0 µM 3% | [5]; at 33.0 µM 9% | [5]; [18] 19% | [5]; at 50.0 µM 1.9% | [5]; at 100.0 µM 23% | [16]; at 1.2 µM -12% | [16]; at 3.7 µM -15% | [16]; [17] 14% | [16]; at 11.0 µM -11% | [16]; at 33.0 µM 2% | [16]; [18] 15% | [16]; at 50.0 µM -6.6% | [16]; at 100.0 µM 26% | [7]; [17] 13% | [7]; [18] 69% | [9]; [17] 12% | [9]; at 50.0 µM 52.4% | [10]; at 1.2 µM -20% | [10]; at 3.7 µM -18% | [10]; [17] 7% | [10]; at 11.0 µM -7% | [10]; at 33.0 µM 29% | [10]; at 100.0 µM 58% | [11]; at 1.2 µM -16% | [11]; at 3.7 µM -3% | [11]; at 11.0 µM -7% | [11]; at 33.0 µM -3% | [11]; at 100.0 µM 15% | [12]; at 1.2 µM 0% | [12]; at 3.7 µM 12% | [12]; at 11.0 µM -4% | [12]; at 33.0 µM 6% | [12]; at 100.0 µM 27%
active: [7]; at 50.0 µM 89.5% | [9]; [18] 75% | [10]; [18] 88% | [10]; at 50.0 µM 74.3%
